Tests used:
Assay in all cases: SPOT peptide array binding signal intensity (averaged, normalized) (arbitrary units (background-subtracted, floor 0; scale differs between SH3 domains)); higher = stronger binding of the SH3 domain to the peptide
[1] = target: AgAbp1
Method in brief: (§1)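 Detection of bound protein relied on anti-GST antibody, an HRP anti-mouse secondary and luminol, with imaging and quantification in Genespotter. The bound protein was GST-fused SH3 domains from four yeast species, incubated at 10 μg/ml overnight at 4°C in TBS-based blocking buffer on cellulose membranes carrying synthetic 15-mer peptides with cysteines replaced by serines. Binding signal is normalized, background-subtracted spot intensity averaged over replicates, in arbitrary units that differ between domains.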

[2] = target: AgBbc1
Method in brief: as §1

[3] = target: AgBem1-D1
Method in brief: as §1

[4] = target: AgBzz1-D1
Method in brief: as §1

[5] = target: AgBzz1-D2
Method in brief: as §1

[6] = target: AgCyk3
Method in brief: as §1

[7] = target: AgFus1
Method in brief: as §1

[8] = target: AgHof1
Method in brief: as §1

[9] = target: AgHse1
Method in brief: as §1

[10] = target: AgLsb1
Method in brief: as §1

[11] = target: AgLsb4
Method in brief: as §1

[12] = target: AgMyo5
Method in brief: as §1

[13] = target: AgNbp2
Method in brief: as §1

[14] = target: AgRvs167
Method in brief: as §1

[15] = target: AgSho1
Method in brief: as §1

[16] = target: AgSla1-D1-D2
Method in brief: as §1

[17] = target: AgSla1-D3
Method in brief: as §1

[18] = target: CaAbp1-D1
Method in brief: as §1

[19] = target: CaAbp1-D2
Method in brief: as §1

[20] = target: CaBbc1
Method in brief: as §1

[21] = target: CaBem1-D1
Method in brief: as §1

[22] = target: CaBzz1-D1
Method in brief: as §1

[23] = target: CaBzz1-D2
Method in brief: as §1

[24] = target: CaCyk3
Method in brief: as §1

[25] = target: CaFus1
Method in brief: as §1

[26] = target: CaHof1
Method in brief: as §1

[27] = target: CaHse1
Method in brief: as §1

[28] = target: CaLsb1
Method in brief: as §1

[29] = target: CaLsb4
Method in brief: as §1

[30] = target: CaMyo5
Method in brief: as §1

[31] = target: CaNbp2
Method in brief: as §1

[32] = target: CaRvs167
Method in brief: as §1

[33] = target: CaRvs167-3
Method in brief: as §1

[34] = target: CaSho1
Method in brief: as §1

[35] = target: CaSla1-D1-D2
Method in brief: as §1

[36] = target: CaSla1-D3
Method in brief: as §1

[37] = target: ScAbp1
Method in brief: as §1

[38] = target: ScBbc1
Method in brief: as §1

[39] = target: ScBem1-D1
Method in brief: as §1

[40] = target: ScBzz1-D1
Method in brief: as §1

[41] = target: ScBzz1-D2
Method in brief: as §1

[42] = target: ScCyk3
Method in brief: as §1

[43] = target: ScFus1
Method in brief: as §1

[44] = target: ScHof1
Method in brief: as §1

[45] = target: ScHse1
Method in brief: as §1

[46] = target: ScLsb1
Method in brief: as §1

[47] = target: ScLsb2
Method in brief: as §1

[48] = target: ScLsb3
Method in brief: as §1

[49] = target: ScLsb4
Method in brief: as §1

[50] = target: ScMyo3
Method in brief: as §1

[51] = target: ScMyo5
Method in brief: as §1

[52] = target: ScNbp2
Method in brief: as §1

[53] = target: ScPex13
Method in brief: as §1

[54] = target: ScRvs167
Method in brief: as §1

[55] = target: ScSho1
Method in brief: as §1

[56] = target: ScSla1-D1-D2
Method in brief: as §1

[57] = target: ScSla1-D3
Method in brief: as §1

[58] = target: SpAbp1-D1
Method in brief: as §1

[59] = target: SpBbc1
Method in brief: as §1

[60] = target: SpBzz1-D1
Method in brief: as §1

[61] = target: SpBzz1-D2
Method in brief: as §1

[62] = target: SpCyk3
Method in brief: as §1

[63] = target: SpHof1
Method in brief: as §1

[64] = target: SpHof1-2
Method in brief: as §1

[65] = target: SpHof1-3
Method in brief: as §1

[66] = target: SpHse1
Method in brief: as §1

[67] = target: SpLsb1
Method in brief: as §1

[68] = target: SpLsb4
Method in brief: as §1

[69] = target: SpMyo1
Method in brief: as §1

[70] = target: SpNbp2
Method in brief: as §1

[71] = target: SpPex13
Method in brief: as §1

[72] = target: SpRvs167
Method in brief: as §1

[73] = target: SpSla1-D1-D2
Method in brief: as §1

[74] = target: SpSla1-D3
Method in brief: as §1

SRYRRPLTLLLLKPF
SPOT peptide array binding signal intensity [1]: 16 | SPOT peptide array binding signal intensity [2]: 6 | SPOT peptide array binding signal intensity [3]: 0.5 | SPOT peptide array binding signal intensity [4]: 23 | SPOT peptide array binding signal intensity [5]: 17 | SPOT peptide array binding signal intensity [6]: 1 | SPOT peptide array binding signal intensity [7]: 965 | SPOT peptide array binding signal intensity [8]: 13.8 | SPOT peptide array binding signal intensity [9]: 1270 | SPOT peptide array binding signal intensity [10]: ≤ 0 | SPOT peptide array binding signal intensity [11]: 270 | SPOT peptide array binding signal intensity [12]: 0.5 | SPOT peptide array binding signal intensity [13]: 97.5 | SPOT peptide array binding signal intensity [14]: 5.17 | SPOT peptide array binding signal intensity [15]: 334 | SPOT peptide array binding signal intensity [16]: 40 | SPOT peptide array binding signal intensity [17]: 4 | SPOT peptide array binding signal intensity [18]: 155 | SPOT peptide array binding signal intensity [19]: 128 | SPOT peptide array binding signal intensity [20]: 38 | SPOT peptide array binding signal intensity [21]: 8.5 | SPOT peptide array binding signal intensity [22]: 26.5 | SPOT peptide array binding signal intensity [23]: 14.2 | SPOT peptide array binding signal intensity [24]: 9 | SPOT peptide array binding signal intensity [25]: 1410 | SPOT peptide array binding signal intensity [26]: 0.5 | SPOT peptide array binding signal intensity [27]: 80.8 | SPOT peptide array binding signal intensity [28]: 2.5 | SPOT peptide array binding signal intensity [29]: 37 | SPOT peptide array binding signal intensity [30]: ≤ 0 | SPOT peptide array binding signal intensity [31]: 870 | SPOT peptide array binding signal intensity [32]: 66.8 | SPOT peptide array binding signal intensity [33]: 141 | SPOT peptide array binding signal intensity [34]: 493 | SPOT peptide array binding signal intensity [35]: ≤ 0 | SPOT peptide array binding signal intensity [36]: 39.2 | SPOT peptide array binding signal intensity [37]: 83 | SPOT peptide array binding signal intensity [38]: 2.5 | SPOT peptide array binding signal intensity [39]: 10 | SPOT peptide array binding signal intensity [40]: 13 | SPOT peptide array binding signal intensity [41]: 74.5 | SPOT peptide array binding signal intensity [42]: 28 | SPOT peptide array binding signal intensity [43]: 546 | SPOT peptide array binding signal intensity [44]: 1 | SPOT peptide array binding signal intensity [45]: 2310 | SPOT peptide array binding signal intensity [46]: 12.5 | SPOT peptide array binding signal intensity [47]: 2 | SPOT peptide array binding signal intensity [48]: 107 | SPOT peptide array binding signal intensity [49]: 31.5 | SPOT peptide array binding signal intensity [50]: 0.5 | SPOT peptide array binding signal intensity [51]: 0.5 | SPOT peptide array binding signal intensity [52]: 234 | SPOT peptide array binding signal intensity [53]: 1 | SPOT peptide array binding signal intensity [54]: 11 | SPOT peptide array binding signal intensity [55]: 648 | SPOT peptide array binding signal intensity [56]: 1 | SPOT peptide array binding signal intensity [57]: 8 | SPOT peptide array binding signal intensity [58]: 199 | SPOT peptide array binding signal intensity [59]: 6.25 | SPOT peptide array binding signal intensity [60]: 18 | SPOT peptide array binding signal intensity [61]: ≤ 0 | SPOT peptide array binding signal intensity [62]: 4 | SPOT peptide array binding signal intensity [63]: 144 | SPOT peptide array binding signal intensity [64]: 21.8 | SPOT peptide array binding signal intensity [65]: 686 | SPOT peptide array binding signal intensity [66]: 643 | SPOT peptide array binding signal intensity [67]: 3 | SPOT peptide array binding signal intensity [68]: 67 | SPOT peptide array binding signal intensity [69]: 4.5 | SPOT peptide array binding signal intensity [70]: 374 | SPOT peptide array binding signal intensity [71]: 11.5 | SPOT peptide array binding signal intensity [72]: 13.8 | SPOT peptide array binding signal intensity [73]: 5 | SPOT peptide array binding signal intensity [74]: 6.5

NPLPKEPRLPKRKVA
SPOT peptide array binding signal intensity [61]: 2.5 | SPOT peptide array binding signal intensity [62]: ≤ 0 | SPOT peptide array binding signal intensity [63]: 120 | SPOT peptide array binding signal intensity [64]: 262 | SPOT peptide array binding signal intensity [65]: 464 | SPOT peptide array binding signal intensity [66]: 198 | SPOT peptide array binding signal intensity [67]: 16 | SPOT peptide array binding signal intensity [68]: 7280 | SPOT peptide array binding signal intensity [69]: ≤ 0 | SPOT peptide array binding signal intensity [70]: 27 | SPOT peptide array binding signal intensity [71]: 15 | SPOT peptide array binding signal intensity [72]: 1700 | SPOT peptide array binding signal intensity [73]: ≤ 0 | SPOT peptide array binding signal intensity [74]: 15

Reference: the supplement of paper PMC4466140
